The record followed here is the supplement of paper PMC11732987, “Enantioselective OTUD7B fragment discovery through chemoproteomics screening and high-throughput optimisation” (Communications Chemistry, 2025).

Values without a mark were called inactive.

Common to all, as to assay: log2 ratio of Biotin-Ahx-Ub-VS probe labelling (fragment/DMSO); higher = less target engagement (more negative = stronger competition), active = hit call of the paper (q ≤ 0.05, log2 ratio ≤ -1)
Holding throughout (settings): compound concentration: 200 uM; treatment time: 3 h

The target of assay [1] is T1, USP42 (UniProt Q9H9J4).
T1 sequence (whole entry): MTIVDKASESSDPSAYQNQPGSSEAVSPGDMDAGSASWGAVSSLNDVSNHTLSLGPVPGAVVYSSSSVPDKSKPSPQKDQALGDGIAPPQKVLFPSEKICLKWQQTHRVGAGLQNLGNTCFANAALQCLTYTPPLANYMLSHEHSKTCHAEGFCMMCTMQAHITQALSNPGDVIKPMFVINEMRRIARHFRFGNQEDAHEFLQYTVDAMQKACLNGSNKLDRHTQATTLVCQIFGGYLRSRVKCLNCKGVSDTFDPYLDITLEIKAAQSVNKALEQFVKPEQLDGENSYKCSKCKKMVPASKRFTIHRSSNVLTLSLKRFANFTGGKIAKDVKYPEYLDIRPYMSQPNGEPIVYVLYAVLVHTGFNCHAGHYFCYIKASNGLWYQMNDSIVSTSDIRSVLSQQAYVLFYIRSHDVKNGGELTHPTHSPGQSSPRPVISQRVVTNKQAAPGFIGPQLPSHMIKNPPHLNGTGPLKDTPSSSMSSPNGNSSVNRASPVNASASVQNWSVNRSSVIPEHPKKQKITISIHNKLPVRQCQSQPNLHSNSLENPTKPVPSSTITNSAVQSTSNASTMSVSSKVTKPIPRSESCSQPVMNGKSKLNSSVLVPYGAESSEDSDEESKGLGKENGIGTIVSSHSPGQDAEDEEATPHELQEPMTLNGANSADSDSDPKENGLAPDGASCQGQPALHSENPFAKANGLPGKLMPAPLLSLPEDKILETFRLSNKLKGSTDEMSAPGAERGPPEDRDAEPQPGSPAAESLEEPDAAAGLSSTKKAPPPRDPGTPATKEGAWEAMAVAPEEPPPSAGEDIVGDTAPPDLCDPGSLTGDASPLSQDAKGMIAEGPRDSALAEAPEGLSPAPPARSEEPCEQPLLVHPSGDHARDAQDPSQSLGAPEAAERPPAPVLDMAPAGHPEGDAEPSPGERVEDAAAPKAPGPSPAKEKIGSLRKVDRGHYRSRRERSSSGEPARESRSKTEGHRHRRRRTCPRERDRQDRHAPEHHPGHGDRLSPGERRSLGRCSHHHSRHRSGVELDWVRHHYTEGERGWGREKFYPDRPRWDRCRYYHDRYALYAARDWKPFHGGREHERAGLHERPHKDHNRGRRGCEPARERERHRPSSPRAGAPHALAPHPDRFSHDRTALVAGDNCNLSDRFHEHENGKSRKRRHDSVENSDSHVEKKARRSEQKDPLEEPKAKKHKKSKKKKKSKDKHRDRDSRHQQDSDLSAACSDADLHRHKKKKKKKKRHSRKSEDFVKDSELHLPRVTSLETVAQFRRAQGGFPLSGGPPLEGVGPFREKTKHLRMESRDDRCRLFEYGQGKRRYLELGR
The essentials:
(§1)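 HEK293T lysate, 495 µg per sample in Tris/CHAPS/IGEPAL buffer with protease inhibitors, was treated in triplicate with fragment at 200 µM or vehicle for 3 h and then with Biotin-Ahx-Ub-VS at 0.5 µM final for 1 h. Labelled DUBs were NeutrAvidin-enriched, digested with LysC and trypsin, and run by diaPASEF LC-MS/MS. Spectronaut label-free quantities were global-median-normalised, and values are average log2 fragment/vehicle ratios by unpaired t-test on proteins with ≥2 unique peptides.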

Assay [2] addresses USP46 (UniProt P62068). The essentials:
as §1

Assay [3] deals with T2, USP47 (UniProt Q96K76).
T2 sequence (whole entry): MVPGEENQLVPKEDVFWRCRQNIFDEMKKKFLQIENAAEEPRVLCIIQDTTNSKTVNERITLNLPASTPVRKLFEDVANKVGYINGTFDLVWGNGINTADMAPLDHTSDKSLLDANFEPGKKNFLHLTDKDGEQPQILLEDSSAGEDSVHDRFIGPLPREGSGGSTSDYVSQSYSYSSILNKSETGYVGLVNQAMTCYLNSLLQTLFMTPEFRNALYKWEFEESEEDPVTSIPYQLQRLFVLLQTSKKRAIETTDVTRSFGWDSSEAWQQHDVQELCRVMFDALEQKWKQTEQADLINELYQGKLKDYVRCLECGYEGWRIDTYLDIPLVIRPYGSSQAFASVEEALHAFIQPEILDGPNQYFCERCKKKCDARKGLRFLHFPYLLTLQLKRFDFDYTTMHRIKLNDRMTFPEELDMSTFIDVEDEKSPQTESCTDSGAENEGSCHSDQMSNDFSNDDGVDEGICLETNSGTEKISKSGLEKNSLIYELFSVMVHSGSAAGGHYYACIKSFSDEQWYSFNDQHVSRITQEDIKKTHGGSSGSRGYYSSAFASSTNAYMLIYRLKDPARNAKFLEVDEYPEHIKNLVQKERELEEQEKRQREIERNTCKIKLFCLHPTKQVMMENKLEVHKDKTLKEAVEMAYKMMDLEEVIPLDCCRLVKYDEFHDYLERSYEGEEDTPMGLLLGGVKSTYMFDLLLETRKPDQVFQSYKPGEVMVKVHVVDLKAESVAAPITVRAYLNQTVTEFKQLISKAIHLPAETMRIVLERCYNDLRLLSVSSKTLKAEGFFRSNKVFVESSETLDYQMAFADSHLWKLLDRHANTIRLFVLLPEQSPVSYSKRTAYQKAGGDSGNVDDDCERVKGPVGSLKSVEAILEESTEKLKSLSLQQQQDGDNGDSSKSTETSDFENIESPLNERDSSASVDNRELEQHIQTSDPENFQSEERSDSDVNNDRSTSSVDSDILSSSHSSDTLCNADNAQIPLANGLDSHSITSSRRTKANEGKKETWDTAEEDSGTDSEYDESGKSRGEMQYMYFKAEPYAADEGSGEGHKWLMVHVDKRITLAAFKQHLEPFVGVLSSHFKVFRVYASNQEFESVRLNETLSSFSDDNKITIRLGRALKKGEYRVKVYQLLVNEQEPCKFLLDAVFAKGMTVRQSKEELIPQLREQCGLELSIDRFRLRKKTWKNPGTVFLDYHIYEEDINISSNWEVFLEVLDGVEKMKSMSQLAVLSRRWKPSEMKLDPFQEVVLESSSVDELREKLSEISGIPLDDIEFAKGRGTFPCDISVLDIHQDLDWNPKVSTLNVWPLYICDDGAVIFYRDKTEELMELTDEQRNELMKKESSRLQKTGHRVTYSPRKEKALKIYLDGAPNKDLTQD
The essentials:
as §1

Assay [4] has as its target T3, USP48 (UniProt Q86UV5).
T3 sequence (whole entry): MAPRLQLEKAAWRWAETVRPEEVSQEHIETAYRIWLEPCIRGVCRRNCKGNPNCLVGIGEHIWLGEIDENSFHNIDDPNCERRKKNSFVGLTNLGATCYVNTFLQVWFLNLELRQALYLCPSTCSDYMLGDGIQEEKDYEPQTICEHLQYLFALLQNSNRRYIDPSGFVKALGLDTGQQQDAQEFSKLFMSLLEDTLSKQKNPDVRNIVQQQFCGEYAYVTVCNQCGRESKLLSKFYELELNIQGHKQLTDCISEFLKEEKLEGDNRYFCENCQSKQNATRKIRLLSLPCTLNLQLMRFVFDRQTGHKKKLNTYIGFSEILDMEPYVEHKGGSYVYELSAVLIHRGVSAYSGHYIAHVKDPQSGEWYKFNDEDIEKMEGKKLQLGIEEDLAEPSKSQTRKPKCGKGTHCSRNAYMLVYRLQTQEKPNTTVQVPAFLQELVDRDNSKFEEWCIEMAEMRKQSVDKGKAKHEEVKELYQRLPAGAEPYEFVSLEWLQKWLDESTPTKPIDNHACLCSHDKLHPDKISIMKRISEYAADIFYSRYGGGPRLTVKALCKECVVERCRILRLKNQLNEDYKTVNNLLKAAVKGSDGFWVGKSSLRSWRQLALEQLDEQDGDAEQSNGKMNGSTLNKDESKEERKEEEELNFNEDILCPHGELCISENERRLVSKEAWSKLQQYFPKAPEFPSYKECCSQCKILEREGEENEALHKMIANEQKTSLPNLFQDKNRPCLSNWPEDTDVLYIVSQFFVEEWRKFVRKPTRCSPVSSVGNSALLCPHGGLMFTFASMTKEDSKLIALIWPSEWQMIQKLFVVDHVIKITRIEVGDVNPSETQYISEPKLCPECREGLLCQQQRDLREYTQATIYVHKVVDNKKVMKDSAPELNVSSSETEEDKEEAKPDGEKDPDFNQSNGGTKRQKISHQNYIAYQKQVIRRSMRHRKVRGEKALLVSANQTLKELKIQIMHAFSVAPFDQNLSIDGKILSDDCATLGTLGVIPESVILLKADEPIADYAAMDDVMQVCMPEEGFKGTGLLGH
In outline: as §1

Assay [5] deals with T4, USP5 (UniProt P45974).
T4 sequence (whole entry): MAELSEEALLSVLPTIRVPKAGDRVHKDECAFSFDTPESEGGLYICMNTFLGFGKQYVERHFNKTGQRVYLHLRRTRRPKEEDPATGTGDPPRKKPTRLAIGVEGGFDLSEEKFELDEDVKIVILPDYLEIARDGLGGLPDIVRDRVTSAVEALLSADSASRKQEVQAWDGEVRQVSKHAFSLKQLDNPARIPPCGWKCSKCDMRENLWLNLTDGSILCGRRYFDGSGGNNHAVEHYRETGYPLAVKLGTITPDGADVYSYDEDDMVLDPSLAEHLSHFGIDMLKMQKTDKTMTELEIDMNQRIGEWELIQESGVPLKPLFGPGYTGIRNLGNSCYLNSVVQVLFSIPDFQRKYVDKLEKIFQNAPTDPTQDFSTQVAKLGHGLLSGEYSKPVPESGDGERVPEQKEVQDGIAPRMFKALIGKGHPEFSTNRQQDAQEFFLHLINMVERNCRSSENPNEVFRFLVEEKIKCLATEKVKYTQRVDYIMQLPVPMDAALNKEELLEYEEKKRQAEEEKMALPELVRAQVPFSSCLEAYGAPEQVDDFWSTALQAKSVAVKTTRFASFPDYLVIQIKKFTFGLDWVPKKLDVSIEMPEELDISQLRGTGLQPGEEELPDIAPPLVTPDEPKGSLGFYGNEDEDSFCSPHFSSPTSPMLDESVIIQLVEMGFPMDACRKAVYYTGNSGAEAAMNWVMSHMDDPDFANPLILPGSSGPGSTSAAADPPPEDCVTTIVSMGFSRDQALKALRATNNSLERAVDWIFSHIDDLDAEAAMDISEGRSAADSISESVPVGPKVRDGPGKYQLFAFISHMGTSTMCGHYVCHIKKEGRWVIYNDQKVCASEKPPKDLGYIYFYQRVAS
In outline:
as §1

Assay [6] has as its target USP54 (UniProt Q70EL1). In outline:
as §1

For assay [7], the target named is USP7 (UniProt Q93009). In outline:
as §1

In assay [8] the target is T5, USP8 (UniProt P40818).
T5 sequence (whole entry): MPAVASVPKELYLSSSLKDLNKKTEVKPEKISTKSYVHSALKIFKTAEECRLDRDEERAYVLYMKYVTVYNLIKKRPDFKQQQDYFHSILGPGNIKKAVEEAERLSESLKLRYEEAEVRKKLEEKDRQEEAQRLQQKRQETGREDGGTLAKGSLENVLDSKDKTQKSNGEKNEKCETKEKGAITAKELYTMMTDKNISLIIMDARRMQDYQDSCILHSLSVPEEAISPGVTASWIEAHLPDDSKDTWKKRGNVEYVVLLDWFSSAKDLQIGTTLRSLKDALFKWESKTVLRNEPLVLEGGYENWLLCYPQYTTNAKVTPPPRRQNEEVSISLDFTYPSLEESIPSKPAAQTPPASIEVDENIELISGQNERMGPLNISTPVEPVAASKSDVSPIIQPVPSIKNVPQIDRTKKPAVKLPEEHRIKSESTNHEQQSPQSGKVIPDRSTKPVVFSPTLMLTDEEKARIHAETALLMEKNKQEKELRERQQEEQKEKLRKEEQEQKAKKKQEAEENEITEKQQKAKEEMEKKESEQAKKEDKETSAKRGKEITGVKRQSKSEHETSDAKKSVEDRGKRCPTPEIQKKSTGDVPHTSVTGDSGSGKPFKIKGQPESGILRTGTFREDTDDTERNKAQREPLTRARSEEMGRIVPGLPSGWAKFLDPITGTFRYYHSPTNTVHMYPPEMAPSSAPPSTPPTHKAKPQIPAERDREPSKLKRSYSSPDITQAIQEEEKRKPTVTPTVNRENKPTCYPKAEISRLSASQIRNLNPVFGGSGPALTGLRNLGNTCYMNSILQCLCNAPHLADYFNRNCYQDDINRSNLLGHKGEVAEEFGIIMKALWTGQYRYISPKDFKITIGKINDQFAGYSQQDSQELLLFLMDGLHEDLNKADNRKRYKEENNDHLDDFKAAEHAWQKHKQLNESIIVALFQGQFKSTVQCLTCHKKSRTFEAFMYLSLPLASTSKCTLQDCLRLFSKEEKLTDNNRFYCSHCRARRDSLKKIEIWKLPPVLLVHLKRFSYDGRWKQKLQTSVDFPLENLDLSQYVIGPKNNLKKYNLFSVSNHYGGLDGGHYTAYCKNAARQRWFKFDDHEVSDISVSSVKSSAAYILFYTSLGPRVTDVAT
The essentials:
as §1

In assay [9] the target is USP9X (UniProt Q93008). In outline: as §1
Assay [10] concerns the target UniProt O00487. In outline: as §1

Chain of USP46 (P62068 whole entry): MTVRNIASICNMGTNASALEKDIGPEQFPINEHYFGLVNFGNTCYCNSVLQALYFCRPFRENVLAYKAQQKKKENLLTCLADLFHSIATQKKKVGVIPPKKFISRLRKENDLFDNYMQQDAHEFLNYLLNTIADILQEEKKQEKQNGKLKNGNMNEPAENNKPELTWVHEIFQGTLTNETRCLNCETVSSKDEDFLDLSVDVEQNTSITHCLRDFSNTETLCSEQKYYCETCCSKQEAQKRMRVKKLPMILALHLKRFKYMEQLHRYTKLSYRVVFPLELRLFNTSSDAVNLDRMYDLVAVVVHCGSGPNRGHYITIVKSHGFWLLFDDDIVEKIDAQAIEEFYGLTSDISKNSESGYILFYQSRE
Chain of USP54 (Q70EL1 whole entry): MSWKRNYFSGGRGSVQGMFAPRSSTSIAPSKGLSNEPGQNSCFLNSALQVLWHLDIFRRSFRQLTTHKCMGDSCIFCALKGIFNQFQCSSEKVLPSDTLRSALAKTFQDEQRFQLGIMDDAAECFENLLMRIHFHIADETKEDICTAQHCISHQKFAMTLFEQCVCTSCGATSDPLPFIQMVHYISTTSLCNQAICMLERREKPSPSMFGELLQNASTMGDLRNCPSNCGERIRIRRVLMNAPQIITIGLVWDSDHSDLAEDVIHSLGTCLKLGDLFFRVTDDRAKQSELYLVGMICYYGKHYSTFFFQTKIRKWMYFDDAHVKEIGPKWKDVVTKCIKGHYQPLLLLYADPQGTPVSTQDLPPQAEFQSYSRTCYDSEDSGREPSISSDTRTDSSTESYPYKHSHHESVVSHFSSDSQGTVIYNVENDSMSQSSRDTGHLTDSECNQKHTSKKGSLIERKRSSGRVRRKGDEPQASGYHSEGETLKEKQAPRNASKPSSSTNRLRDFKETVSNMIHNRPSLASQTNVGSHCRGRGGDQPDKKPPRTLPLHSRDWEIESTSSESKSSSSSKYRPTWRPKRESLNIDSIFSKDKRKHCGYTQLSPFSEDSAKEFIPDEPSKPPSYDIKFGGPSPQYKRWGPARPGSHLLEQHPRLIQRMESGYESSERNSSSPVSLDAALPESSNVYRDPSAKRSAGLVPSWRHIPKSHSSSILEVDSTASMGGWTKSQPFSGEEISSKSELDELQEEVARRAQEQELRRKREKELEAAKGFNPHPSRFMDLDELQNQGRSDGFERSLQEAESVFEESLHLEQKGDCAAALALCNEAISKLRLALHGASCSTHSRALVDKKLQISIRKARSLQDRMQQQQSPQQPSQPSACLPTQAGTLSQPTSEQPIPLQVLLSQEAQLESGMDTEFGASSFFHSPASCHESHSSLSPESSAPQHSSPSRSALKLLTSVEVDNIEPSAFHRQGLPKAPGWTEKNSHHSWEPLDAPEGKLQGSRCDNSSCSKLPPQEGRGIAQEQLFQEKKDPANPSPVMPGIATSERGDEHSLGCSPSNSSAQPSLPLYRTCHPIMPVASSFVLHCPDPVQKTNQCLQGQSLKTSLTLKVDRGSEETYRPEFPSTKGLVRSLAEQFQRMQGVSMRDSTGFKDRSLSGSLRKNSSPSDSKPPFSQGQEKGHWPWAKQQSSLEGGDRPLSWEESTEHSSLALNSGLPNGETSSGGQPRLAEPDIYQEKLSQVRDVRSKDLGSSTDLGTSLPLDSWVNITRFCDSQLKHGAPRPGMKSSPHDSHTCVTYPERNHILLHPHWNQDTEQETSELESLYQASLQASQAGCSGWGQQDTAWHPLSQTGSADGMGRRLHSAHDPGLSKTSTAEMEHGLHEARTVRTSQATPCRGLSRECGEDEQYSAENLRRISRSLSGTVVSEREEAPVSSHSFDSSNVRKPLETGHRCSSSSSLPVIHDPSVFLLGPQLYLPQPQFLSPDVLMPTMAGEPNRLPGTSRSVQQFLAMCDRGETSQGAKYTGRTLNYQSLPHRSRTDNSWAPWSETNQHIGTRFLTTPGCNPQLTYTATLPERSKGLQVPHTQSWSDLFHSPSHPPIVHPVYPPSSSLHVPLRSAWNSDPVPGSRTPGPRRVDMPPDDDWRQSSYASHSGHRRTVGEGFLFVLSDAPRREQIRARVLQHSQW
Chain of USP7 (Q93009 whole entry, looked up): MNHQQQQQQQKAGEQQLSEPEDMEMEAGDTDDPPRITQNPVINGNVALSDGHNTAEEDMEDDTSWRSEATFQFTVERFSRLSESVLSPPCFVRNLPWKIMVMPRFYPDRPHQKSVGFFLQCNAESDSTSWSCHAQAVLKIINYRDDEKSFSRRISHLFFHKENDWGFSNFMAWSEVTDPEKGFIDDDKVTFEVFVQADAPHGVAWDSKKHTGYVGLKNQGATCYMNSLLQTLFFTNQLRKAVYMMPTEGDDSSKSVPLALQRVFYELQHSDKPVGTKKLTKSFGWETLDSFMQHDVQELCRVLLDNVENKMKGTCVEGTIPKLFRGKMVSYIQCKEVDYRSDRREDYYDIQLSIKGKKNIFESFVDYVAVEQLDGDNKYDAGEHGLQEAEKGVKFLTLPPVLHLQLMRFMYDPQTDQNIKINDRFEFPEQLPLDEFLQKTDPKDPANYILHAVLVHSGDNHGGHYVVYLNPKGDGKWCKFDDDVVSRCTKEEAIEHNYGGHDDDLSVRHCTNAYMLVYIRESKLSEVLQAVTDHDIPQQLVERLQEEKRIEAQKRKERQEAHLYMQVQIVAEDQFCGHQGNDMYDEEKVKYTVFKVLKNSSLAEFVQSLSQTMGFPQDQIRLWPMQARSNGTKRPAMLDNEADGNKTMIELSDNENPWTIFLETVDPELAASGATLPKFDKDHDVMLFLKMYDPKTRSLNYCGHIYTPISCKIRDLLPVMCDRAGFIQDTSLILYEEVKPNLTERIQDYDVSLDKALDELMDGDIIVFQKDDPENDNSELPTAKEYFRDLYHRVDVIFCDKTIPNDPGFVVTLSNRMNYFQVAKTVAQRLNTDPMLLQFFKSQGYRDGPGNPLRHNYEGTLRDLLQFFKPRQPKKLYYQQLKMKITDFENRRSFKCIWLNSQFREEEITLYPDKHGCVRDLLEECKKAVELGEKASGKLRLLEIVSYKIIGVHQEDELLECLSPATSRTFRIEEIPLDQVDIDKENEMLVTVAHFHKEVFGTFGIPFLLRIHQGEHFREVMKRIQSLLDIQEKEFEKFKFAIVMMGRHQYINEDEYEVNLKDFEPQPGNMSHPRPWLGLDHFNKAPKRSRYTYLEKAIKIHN
Chain of UniProt O00487 (O00487 whole entry): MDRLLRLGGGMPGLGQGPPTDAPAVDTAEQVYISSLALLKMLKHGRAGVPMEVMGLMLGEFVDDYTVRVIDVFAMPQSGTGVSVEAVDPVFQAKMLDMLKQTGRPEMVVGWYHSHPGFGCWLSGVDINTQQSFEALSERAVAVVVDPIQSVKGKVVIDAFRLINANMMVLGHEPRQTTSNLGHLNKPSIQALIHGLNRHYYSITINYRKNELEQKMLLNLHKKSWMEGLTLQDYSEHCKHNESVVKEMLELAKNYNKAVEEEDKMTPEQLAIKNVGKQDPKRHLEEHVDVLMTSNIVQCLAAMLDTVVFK

For the molecule `Cc1ccc(N(C(=O)CCl)C2C=CS(=O)(=O)C2)cc1` (stereo not given), the “log2 ratio of Biotin-Ahx-Ub-VS probe labelling” value (“log2 ratio” for short) in [1] is 0.262; in [2], -0.055; in [3], -1.11 (active); in [4], -0.839; in assay [5] it was 0.431; in [6] it was -0.495. For the same molecule, the “log2 ratio” value in assay [7] is -1.19 (active); in assay [8] it was 0.108; in assay [9], 0.0636; in [10] it was 0.0368.

Take `Cc1cccc(C)c1NC(=O)CCl`: the “log2 ratio” value is -0.0226 in assay [1]; -0.0272 in assay [2]; 0.139 in assay [3]; -0.538 in assay [4]; -0.194 in assay [5]; 0.412 in assay [6]. For the same molecule, the “log2 ratio” value is -0.264 in assay [7], -0.461 in assay [8], -0.187 in [9] and -0.00227 in [10].
